These results are taken from PubChem BioAssay.

Experiment [1] can be described thus: binders of probe aFSTL3 on microarray, primary screen, stem cell growth factor project, biochemical, small-molecule microarray, fluorescence 635/667 (AID 1064).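 Further: measures binding of the biotinylated anti-FSTL3 antibody to printed compounds.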 The following applies: higher = more signal.
Experiment [2] in a line: binders from COS7 lysate, DM2A8 probe, primary screen, torsin A project, cell lysate, small-molecule microarray, fluorescence 635/667 (AID 1065). The following applies: higher = more signal, COS7 lysate expressing mutant human TOR1A.
A short description of experiment [3]: binders of probe aFGF2 on microarray, primary screen, stem cell growth factor project, biochemical, small-molecule microarray, fluorescence 635/667 (AID 1067).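 Further: measures binding of biotinylated aFGF2 protein to printed compounds on slides; z-score merges feature fluorescence and signal-to-noise across triplicate slides.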 As to conditions: higher = more signal.
Experiment [4] is described as follows: binders of probe aFGF10 on microarray, primary screen, stem cell growth factor project, biochemical, small-molecule microarray, fluorescence 635/667 (AID 1071).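 Further: score merges 667 nm spot intensity and signal to noise from triplicate slides.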 The following applies: higher = more signal.
For experiment [5], the target named is Neurogenic locus notch homolog protein 2 (Homo sapiens) (UniProt Q04721). Nature of the experiment: Notch2 binders on small-molecule microarrays, primary screen, biochemical, small-molecule microarray, 635 nm fluorescence, stem cell growth factors (AID 1073). The following applies: Notch2 binding, higher = more signal.
The target of experiment [6] is Pro-neuregulin-1, membrane-bound isoform (Homo sapiens) (UniProt Q02297). Nature of the experiment: NRG1 binders on small-molecule microarrays, primary screen, psychiatric disease protein project, biochemical, small-molecule microarray, fluorescence 635/667 (AID 1075).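 Further: score combines 667 nm spot fluorescence with signal to noise.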 As to conditions: NRG1 binding, 635 nm fluorescence, higher = more signal.
Experiment [7] concerns Neuregulin-1 EGF-like domain. The experiment can be described thus: binders of neuregulin-1 EGF-like domain, primary screen, biochemical, small-molecule microarray, 635 nm fluorescence (AID 1081).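 Further: binding of the protein to compounds printed on small-molecule microarray slides.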 The following applies: small-molecule microarray binding, higher = more signal.
Experiment [8] is described as follows: FRG1 promoter luciferase signal modulators, primary screen, FRG1 inhibition for FSHD, cell-based, C2C12 myotubes, firefly/Renilla luciferase, luminescence (AID 1084). As to conditions: higher = more signal, called active from +8 up or from −8 down.
Experiment [9] can be described thus: binders of probe aFST on microarray, primary screen, stem cell growth factor project, biochemical, small-molecule microarray, fluorescence 635/667 (AID 1086).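 Further: score merges 667 nm fluorescence with signal-to-noise of each printed compound spot.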 As to conditions: higher = more signal.
A short description of experiment [10]: binders of probe aHhip on microarray, primary screen, stem cell growth factor project, biochemical, small-molecule microarray, fluorescence 635/667 (AID 1087).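 Further: score merges spot fluorescence at 667nm with spot signal to noise ratio.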 As to conditions: higher = more signal.
Experiment [11] relates to PRMT1 (protein arginine N-methyltransferase 1). The experiment can be described thus: PRMT1 binders on small-molecule microarrays, primary screen, biochemical, small-molecule microarray, 635 nm fluorescence (AID 1088).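 Further: binding of Prmt1 protein to compounds spotted on small-molecule microarray slides.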 As to conditions: small-molecule microarray binding, higher = more signal.
A short description of experiment [12]: yeast growth modulation, basal conditions, primary screen, YJM789 clinical isolate, OD600, 24 h (AID 1089).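 Further: growth of clinical yeast isolate S. cerevisiae YJM 789 seeded 1000 cells per well; test concentration not given here.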 The following applies: S. cerevisiae YJM789 growth, higher = more signal, called active from +8 up or from −8 down.
Experiment [13] in a line: fission yeast growth modulation, primary screen, strain 972, OD600, 24 h, no modulator (AID 1090).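 Further: basal condition with compound alone and no growth modifier present; test concentration not given here.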 As to conditions: S. pombe 972 growth, higher = more signal, called active from +8 up or from −8 down.
The nature of experiment [14]: S. cerevisiae growth modulation with rapamycin, primary screen, strain BY4716, OD600, 96 h (AID 1091). Further: test concentration not given here. As to conditions: higher = more signal, called active from +8 up or from −8 down.
Experiment [15] deals with Torsin-1A-interacting protein 2 (Homo sapiens) (UniProt Q8NFQ8). Nature of the experiment: LULL1 binders on small-molecule microarray, primary screen, cell lysate, human LULL1 lysate, 635/667 nm fluorescence (AID 1092).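 Further: probe is lysate of COS7 cells overexpressing human LULL1; score merges per-feature 667 nm fluorescence with signal-to-noise.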 As to conditions: hLULL1 lysate binding, 635 nm fluorescence, higher = more signal.
Experiment [16] can be described thus: E. coli growth modulation, two-sided OD650, primary screen, E. coli filamentation project, strain DRC41, 24 h (AID 1093).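 Further: MC1000 strain lacking acrAB efflux and sulA so SOS filamentation is blocked; test concentration not given here.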 The following applies: OD650, 24 h, higher = more signal, called active from +8 up or from −8 down.
A short description of experiment [17]: small-molecule microarray binders of probe aLefty2, primary screen, biochemical, biotinylated probe, 635/667 nm fluorescence (AID 1094).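 Further: score merges spot fluorescence near 667 nm with spot signal-to-noise ratio.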 As to conditions: higher = more signal.
The subject of experiment [18] is Noggin (protein binding on small-molecule microarray). The experiment can be described thus: Noggin binders on small-molecule microarray, primary screen, biochemical, 635/667 nm fluorescence (AID 1095).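 Further: score merges 667 nm feature fluorescence with signal to noise over triplicate slides.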 The following applies: 635 nm fluorescence, higher = more signal.
Experiment [19] has as its target Neurogenic locus notch homolog protein 3 (Homo sapiens) (UniProt Q9UM47). Nature of the experiment: NOTCH3 binders on small-molecule microarray, primary screen, biochemical, 635/667 nm fluorescence (AID 1096). As to conditions: NOTCH3 binding, 635 nm fluorescence, higher = more signal.
Experiment [20] in a line: small-molecule microarray binders of probe aEGFR, primary screen, biochemical, biotinylated probe, 635/667 nm fluorescence (AID 1097).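 Further: probe is a biotinylated anti-EGFR antibody binding compounds printed on slides; score combines fluorescence near 667 nm and signal to noise of each spot.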 The following applies: higher = more signal.

The source made the active and inactive calls.

Chain of Neurogenic locus notch homolog protein 3 (Homo sapiens) (Q9UM47 whole entry, looked up): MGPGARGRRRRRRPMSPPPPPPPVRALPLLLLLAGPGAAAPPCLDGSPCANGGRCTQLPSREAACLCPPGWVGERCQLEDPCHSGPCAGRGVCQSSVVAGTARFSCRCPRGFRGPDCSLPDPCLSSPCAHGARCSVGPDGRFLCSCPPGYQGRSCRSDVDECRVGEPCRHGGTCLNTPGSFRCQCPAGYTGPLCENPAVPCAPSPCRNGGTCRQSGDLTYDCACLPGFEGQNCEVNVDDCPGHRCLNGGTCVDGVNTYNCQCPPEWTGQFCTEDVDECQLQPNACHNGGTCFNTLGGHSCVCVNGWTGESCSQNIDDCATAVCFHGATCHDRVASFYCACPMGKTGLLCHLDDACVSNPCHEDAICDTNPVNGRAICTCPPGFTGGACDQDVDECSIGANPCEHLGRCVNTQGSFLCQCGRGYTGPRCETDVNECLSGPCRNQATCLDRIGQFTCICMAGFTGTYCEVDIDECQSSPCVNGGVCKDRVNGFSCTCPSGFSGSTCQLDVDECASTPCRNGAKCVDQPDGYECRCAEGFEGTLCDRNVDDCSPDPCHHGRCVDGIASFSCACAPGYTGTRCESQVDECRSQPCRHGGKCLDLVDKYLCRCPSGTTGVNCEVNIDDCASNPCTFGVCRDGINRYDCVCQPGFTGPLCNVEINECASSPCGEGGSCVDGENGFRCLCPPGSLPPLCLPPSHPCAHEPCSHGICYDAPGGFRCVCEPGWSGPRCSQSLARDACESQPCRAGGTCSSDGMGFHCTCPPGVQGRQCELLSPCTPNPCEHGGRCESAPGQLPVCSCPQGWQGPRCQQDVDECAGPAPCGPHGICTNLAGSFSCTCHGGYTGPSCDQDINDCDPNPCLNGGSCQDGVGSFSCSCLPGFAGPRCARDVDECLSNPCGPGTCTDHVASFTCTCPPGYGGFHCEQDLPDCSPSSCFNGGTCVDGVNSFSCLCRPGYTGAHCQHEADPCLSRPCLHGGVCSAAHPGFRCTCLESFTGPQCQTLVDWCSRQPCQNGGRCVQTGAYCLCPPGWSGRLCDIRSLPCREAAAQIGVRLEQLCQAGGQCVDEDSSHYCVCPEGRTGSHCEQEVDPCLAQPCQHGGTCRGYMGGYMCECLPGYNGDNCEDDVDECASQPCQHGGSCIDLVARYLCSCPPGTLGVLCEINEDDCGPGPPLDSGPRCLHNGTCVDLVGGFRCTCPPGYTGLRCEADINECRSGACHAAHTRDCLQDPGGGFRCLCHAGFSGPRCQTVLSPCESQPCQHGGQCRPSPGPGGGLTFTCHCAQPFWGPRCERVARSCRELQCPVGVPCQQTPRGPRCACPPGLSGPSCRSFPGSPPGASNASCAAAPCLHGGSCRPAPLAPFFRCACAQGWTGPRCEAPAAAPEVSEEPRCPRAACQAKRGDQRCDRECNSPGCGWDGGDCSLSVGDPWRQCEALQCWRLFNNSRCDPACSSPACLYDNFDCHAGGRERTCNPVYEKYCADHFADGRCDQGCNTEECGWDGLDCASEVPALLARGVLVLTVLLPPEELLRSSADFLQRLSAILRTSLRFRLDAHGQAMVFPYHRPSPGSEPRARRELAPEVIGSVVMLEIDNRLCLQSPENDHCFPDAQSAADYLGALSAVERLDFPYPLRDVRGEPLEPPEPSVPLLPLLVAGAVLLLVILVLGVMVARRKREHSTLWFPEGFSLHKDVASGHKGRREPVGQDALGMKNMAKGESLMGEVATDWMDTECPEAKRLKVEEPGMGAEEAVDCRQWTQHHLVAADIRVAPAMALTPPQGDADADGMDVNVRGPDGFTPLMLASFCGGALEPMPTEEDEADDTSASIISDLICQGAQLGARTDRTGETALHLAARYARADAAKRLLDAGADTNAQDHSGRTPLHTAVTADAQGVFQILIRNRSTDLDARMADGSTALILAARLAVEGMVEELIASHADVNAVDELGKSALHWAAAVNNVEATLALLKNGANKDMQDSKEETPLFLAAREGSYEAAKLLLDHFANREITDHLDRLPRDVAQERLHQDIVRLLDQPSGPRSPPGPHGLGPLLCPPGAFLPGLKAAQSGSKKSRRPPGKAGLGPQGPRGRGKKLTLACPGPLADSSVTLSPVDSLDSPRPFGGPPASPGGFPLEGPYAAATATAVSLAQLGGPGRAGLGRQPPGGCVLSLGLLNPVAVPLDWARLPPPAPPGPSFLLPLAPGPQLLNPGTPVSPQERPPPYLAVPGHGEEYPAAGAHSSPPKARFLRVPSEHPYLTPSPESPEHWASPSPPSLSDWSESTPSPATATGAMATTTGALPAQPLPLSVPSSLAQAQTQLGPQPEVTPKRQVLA
Chain of Pro-neuregulin-1, membrane-bound isoform (Homo sapiens) (Q02297 whole entry, looked up, the tested form may be a part, canonical isoform): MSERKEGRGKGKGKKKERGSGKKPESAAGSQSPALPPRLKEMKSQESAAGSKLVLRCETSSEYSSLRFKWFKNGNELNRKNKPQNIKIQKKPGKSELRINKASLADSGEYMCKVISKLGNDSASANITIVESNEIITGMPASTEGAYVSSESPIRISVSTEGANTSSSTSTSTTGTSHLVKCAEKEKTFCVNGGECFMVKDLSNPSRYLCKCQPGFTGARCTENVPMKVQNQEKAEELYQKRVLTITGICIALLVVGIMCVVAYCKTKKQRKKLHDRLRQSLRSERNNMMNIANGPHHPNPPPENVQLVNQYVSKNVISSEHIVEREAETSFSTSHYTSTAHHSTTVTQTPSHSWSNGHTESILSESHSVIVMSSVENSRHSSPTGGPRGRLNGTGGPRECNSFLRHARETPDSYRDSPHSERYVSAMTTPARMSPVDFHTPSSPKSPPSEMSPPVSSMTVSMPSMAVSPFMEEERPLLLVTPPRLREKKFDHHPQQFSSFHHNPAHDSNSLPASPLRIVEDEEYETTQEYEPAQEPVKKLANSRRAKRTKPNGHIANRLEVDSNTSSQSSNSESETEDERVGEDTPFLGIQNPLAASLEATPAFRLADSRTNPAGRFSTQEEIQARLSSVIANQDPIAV
Chain of Torsin-1A-interacting protein 2 (Homo sapiens) (Q8NFQ8 whole entry, looked up): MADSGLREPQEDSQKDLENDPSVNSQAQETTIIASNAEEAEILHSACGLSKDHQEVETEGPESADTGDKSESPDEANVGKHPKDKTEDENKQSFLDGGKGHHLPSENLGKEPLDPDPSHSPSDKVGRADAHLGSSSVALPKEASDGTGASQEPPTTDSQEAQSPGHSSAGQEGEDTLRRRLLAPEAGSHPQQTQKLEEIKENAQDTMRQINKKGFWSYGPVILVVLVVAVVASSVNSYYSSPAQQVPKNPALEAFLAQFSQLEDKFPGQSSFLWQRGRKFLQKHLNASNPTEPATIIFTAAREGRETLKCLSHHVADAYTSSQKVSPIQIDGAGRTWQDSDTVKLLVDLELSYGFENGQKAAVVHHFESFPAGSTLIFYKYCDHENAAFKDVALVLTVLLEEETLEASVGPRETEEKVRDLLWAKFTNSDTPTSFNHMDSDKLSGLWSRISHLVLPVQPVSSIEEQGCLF

With `O=C(Nc1cc(Br)ccc1C(=O)NCc1cccc(O)c1)c1ccccc1`, the composite z-score was -0.0036 in experiment [1]; 0.296 in experiment [2]; -0.0144 in [3]; 0.478 in experiment [4]; 0.708 in experiment [5]; 1.95 in [6]. The composite z-score in [7] was 1.15; in experiment [9] it was 0.395; in [10], -0.318; in [11], 1.45; in [15], 2.5; in [17], -0.0291. Further, the composite z-score in experiment [18] was -0.0072; in [19], 0.275; in [20], -0.0947. Further, the z-score in [8] was -1.07 (inactive); in experiment [12], 1.06 (inactive); in experiment [13], -2.4 (inactive); in experiment [14], 0.537 (inactive); in [16], 2.81 (inactive).

With `CC(C)=CCCC(C)=CC(O)C1C=CC2C(=O)N(c3ccccc3)C(=O)C2N1Nc1ccc([N+](=O)[O-])cc1` (stereo not given), the composite z-score in experiment [1] was -0.265; in experiment [2] it was 0.148; in [3], 0.0159; in experiment [4], 0.344; in [5], 1.59; in experiment [6], 1.64. Also, the composite z-score in experiment [7] is 1.28; in [9], 0.852; in experiment [10], -0.0237; in [11], 1.52; in experiment [15] it was 3.8; in [17], 0.0634. In addition, the composite z-score in experiment [18] was -0.14; in experiment [19], 1.12; in experiment [20] it was 0.0466. Moreover, the z-score is -1.01 (inactive) in experiment [8]; -0.706 (inactive) in experiment [12]; -0.589 (inactive) in [13]; 8.22 (active) in experiment [14]; -0.867 (inactive) in [16].

Turning to `C=CC[C@]1(C(=O)NCC(O)CO)N=C(c2ccc(OCCCO)cc2)O[C@H]1c1ccccc1N=[N+]=[N-]` (stereo not given in full), the composite z-score in experiment [1] is 0.227; in experiment [2], -0.444; in experiment [3], 0.0649; in experiment [4], 0.154; in experiment [5], 0.323; in experiment [6], 1.8. Further, the composite z-score in [7] came to 1.11; in experiment [9], 0.375; in experiment [10] it was 0.23; in experiment [11] it was 1.03; in [15], 3.31; in experiment [17] it was 0.406. In addition, the composite z-score in experiment [18] is -0.0496; in experiment [19], -0.0588; in experiment [20] it was -0.142. The z-score was 1.25 (inactive) in experiment [8]; -0.285 (inactive) in experiment [12]; -0.529 (inactive) in experiment [13]; -0.325 (inactive) in experiment [14]; 0.346 (inactive) in experiment [16].

Regarding `CCCCC(=C=CC[C@H](O)c1ccccc1OCCO)C[C@H](O)c1ccccn1`, the composite z-score is -0.0078 in experiment [1]; 1.07 in [2]; -0.116 in [3]; -0.0673 in experiment [4]; -0.285 in experiment [5]; 0.466 in [6]. For the same compound, the composite z-score in experiment [7] was 0.376; in experiment [9], 0.0552; in experiment [10], -0.456; in [11], 1.13; in [15], 0.0266; in [17] it was -0.0699. Besides, the composite z-score in experiment [18] was 0.939; in experiment [19], 0.0956; in experiment [20] it was -0.179. Also, the z-score is -1.38 (inactive) in experiment [8]; 0.27 (inactive) in [12]; -0.132 (inactive) in [13]; 0.0422 (inactive) in experiment [14]; 1.3 (inactive) in [16].

For `C=CCOC(=O)[C@H]1[C@@H]2C(=O)O[C@@H](c3ccccc3)[C@@H](c3ccccc3)N2[C@@H](c2ccc(OCCOC(=O)[C@H]3C[C@H]4C(=O)N[C@@H](CCCCN(C)C)C(=O)N4[C@H]3c3ccc(O)cc3)cc2)[C@]12C(=O)Nc1ccccc12`, the composite z-score was 0.27 in [1]; 0.91 in [2]; -0.033 in experiment [3]; 0.445 in experiment [4]; 0.349 in [5]; -0.013 in experiment [6]. Besides, the composite z-score in experiment [7] was determined as 1.19; in experiment [9] it was 0.86; in experiment [10] it was 0.0524; in [11] it was 1.54; in experiment [15], 2.49; in [17] it was 0.155. Moreover, the composite z-score in experiment [18] is 1.83; in experiment [19] it was 1.06; in experiment [20], 0.0088. The z-score was 0.139 (inactive) in experiment [8]; -0.0535 (inactive) in experiment [12]; -1.03 (inactive) in [13]; -0.713 (inactive) in experiment [14]; -0.296 (inactive) in experiment [16].
